Screen size: about 200,000 compounds; about 18,000 (9%) were called active. This is one part of a sample in which actives are shown more often than they occur. Values without a mark were called inactive. Rule as the data show it: active = inhibition above about 50%; inactive = the rest.

Drawing on PubChem BioAssay AID1063 (University of Pittsburgh Molecular Library Screening Center, 2008), this text covers inhibition for 98 molecules.

A short description of the assay: antileishmanial activity against promastigotes – primary screen (AID 1063).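 Also: promastigotes grown with compound for 44 hours at 28 °C.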 The conditions noted are these: Leishmania major promastigotes, resazurin fluorescence viability; at 10 µM; hits give high values.
As to `CCN1CCN(c2ccc(NC(=O)c3cnccn3)cc2)CC1`, the inhibition is -5.28%.

On to `O=C(CCc1ccccc1)Nc1nn[nH]n1`, for which the inhibition was -3.55%.

With `Cc1ccc(S(=O)(=O)N2CC(=O)Nc3ccccc32)cc1C`, the inhibition is 3.05%.

On to `Cn1cc(/C=C/C(=O)N2CCCC(C(=O)c3ccc(C(F)(F)F)cc3)C2)cn1` (stereo not drawn), for which the inhibition is -7.13%.

As for `O=C(C1=C[C@H](c2ccc(C(F)(F)F)cc2)C[C@H](OCc2ccc(CO)cc2)O1)N1CCN(Cc2ccccc2)CC1`, the inhibition is 25.6%.

`Cc1ccc(NC(=S)NCCN2CCOCC2)cc1`: the inhibition was 2.32%.

In the case of `COc1cc(NS(=O)(=O)c2ccccc2)ccc1-n1nc(C)cc1C`, the inhibition was -5.46%.

`Cc1cc(C(=O)N/N=C\C(Br)=C\c2ccccc2)c(C)o1`: the inhibition was 12.7%.

Turning to `COc1ccc(OC)c(NC(=O)CN2CCN(C(=O)c3ccco3)CC2)c1`, the inhibition was -1.17%.

`CN(C)S(=O)(=O)c1cccc(NC(=O)COC(=O)/C=C/c2cccs2)c1`: the inhibition was -4.76%.

`O=C(CCl)N(Cc1cccc([N+](=O)[O-])c1)c1cccc(Cl)c1`: the inhibition is 101% (active).

As for `CCN1CCN(CCNC(=O)c2ccc(/C=C3/Sc4ccccc4N(Cc4cccc(C)c4)C3=O)cc2)CC1`, the inhibition was 101% (active).

On to `COc1ccc(C(=O)Nc2ccccc2C(=O)N/N=C/c2ccccc2OC)cc1`, for which the inhibition is 6.31%.

In the case of `COc1ccccc1NC(=O)C[n+]1ccccc1`, the inhibition is -3.72%.

For `Cc1cc(NC(=O)/C=C/C(=O)N(c2ccccc2C)C(C(=O)NC2CCCC2)c2ccc(F)cc2)no1` (stereo not drawn), the inhibition is 71.3% (active).

Consider `Nn1cnnc1N/N=C/c1cc([N+](=O)[O-])c(Cl)cc1Cl`, for which the inhibition is 64.3% (active).

Take `CC(C)n1c(C(O)c2ccccc2)nc2ccccc21` (stereo not drawn): the inhibition is 5.37%.

Consider `O=S(=O)(c1cccc(C(F)(F)F)c1)N1CCN(c2cnccn2)CC1`, for which the inhibition is -1.36%.

For the molecule `O=C(CS(=O)(=O)c1ccccc1)Nc1ccc(S(=O)(=O)Nc2ccccn2)cc1`, the inhibition is -6.61%.

Consider `CCC(=O)OCCNc1nc(-c2ccccc2)nc2ccccc12`, for which the inhibition was 88.4% (active).

Turning to `CCCCC(CC)CNC(=O)C(=O)C1C(=O)Nc2ccccc21` (stereo not drawn), the inhibition is -2.85%.

For `O=C(CCc1ccccc1)NNC(=O)c1ccc(Br)cc1`, the inhibition was -3.53%.

As to `COc1ccc(CC(=O)NCc2nnc(SCC(=O)Nc3nccs3)n2C)cc1`, the inhibition was -3.12%.

For `CCN(CC)CCCNC(=O)Cn1cnc2sc(C)c(S(=O)(=O)N3CCN(c4ncccn4)CC3)c2c1=O`, the inhibition is 1.29%.

On to `CCCOc1ccc(N/C=C/C(=O)C(C)(C)C)cc1`, for which the inhibition is -5.85%.

For the molecule `c1cncc(-c2nnc3n2C2(CCCCC2)Cc2ccccc2-3)c1`, the inhibition was -0.67%.

For the molecule `Cc1ccc(C(=O)OCc2nc(N)nc(Nc3ccccc3C)n2)cc1`, the inhibition was 53.7% (active).

`CCOc1ccc(NC(=O)CN2CCN(CC(=O)Nc3ccc(OC)cc3)CC2)cc1`: the inhibition is 39.6%.

Turning to `CCCCOc1ccc(C(C)(O)CCN2CCOCC2)cc1` (stereo not drawn), the inhibition was 67.4% (active).

Turning to `CCC(C)(C(=O)Nc1ccccc1C)N(C(=O)CNC(C)=O)c1ccc(C)cc1` (stereo not drawn), the inhibition is -4.62%.

`CCCc1[nH]nc2c1C(c1ccc(Br)s1)C(C#N)=C(N)O2` (stereo not drawn): the inhibition is 100% (active).

Turning to `O=C(CSc1nnc2ccc(-c3ccncc3)nn12)N1CCCCC1`, the inhibition was 20.4%.

Regarding `Nc1cccc(-c2cc(-c3ccccc3)nc(-c3cccc(N)c3)n2)c1`, the inhibition was 64% (active).

Take `CCOC(=O)N1CCN(C(=O)CSc2nc(C)nc3c2c(=O)n(C)c(=O)n3C)CC1`: the inhibition is 8.12%.

Take `N/C(=N\OC(=O)c1ccc([N+](=O)[O-])cc1)c1ccccn1`: the inhibition is 1.71%.

Regarding `O=C(Nc1ccc(Br)cn1)c1ccc([N+](=O)[O-])o1`, the inhibition was 100% (active).

Regarding `COc1ccc(C)cc1NC(=O)NCc1ccccn1`, the inhibition is -9.22%.

With `Cc1ccc(Nc2nc(CSc3nnnn3-c3ccccc3)cc(=O)[nH]2)cc1`, the inhibition is 97.7% (active).

`Cc1cccc2c(=O)n3c(nc12)CCCCC3`: the inhibition was -1.77%.

In the case of `O=C(COc1ccc2ccccc2c1)N1CCN(C(=O)c2cccs2)CC1`, the inhibition is -4.2%.

Regarding `Oc1cccc(C2c3[nH]c4ccccc4c3CCN2Cc2cnn(-c3ccccc3)c2)c1` (stereo not drawn), the inhibition is -0.63%.

For `COC(=O)c1c(C(=O)OC)c(-c2cccc(C)c2)n2c1CS(=O)C2` (stereo not drawn), the inhibition is -12.1%.

`O=c1cc(N2CCCCC2)c(-c2ccccc2)nn1Cc1cccc(F)c1`: the inhibition was 16.7%.

Turning to `Nc1c(C(=O)O)cnn1-c1ccccc1`, the inhibition is -2.24%.

For the molecule `Cc1cc(-c2nnc(CCC(=O)NC(c3ccccc3)c3ccccc3)o2)no1`, the inhibition is 5.43%.

In the case of `COc1cccc(CNC(=O)CCC2CCCN(C(=O)c3cc(C)[nH]n3)C2)c1` (stereo not drawn), the inhibition was -7.13%.

For `Cc1cccc(CCNS(=O)(=O)c2ccc(S(=O)(=O)NC3CCCC3)cc2)c1`, the inhibition is 68.6% (active).

`O=C(NNS(=O)(=O)c1ccc(F)cc1)c1cnccn1`: the inhibition was -7.62%.

Consider `c1ccc(-c2noc(-c3cccs3)n2)nc1`, for which the inhibition was -1.93%.

`CCn1cnc2scc(-c3ccc(C)c(C)c3)c2c1=O`: the inhibition was -4.16%.

Turning to `CCOC(=O)C1CCCN(C(=O)COc2ccc(N(C)S(=O)(=O)c3ccc(C)cc3)cc2)C1` (stereo not drawn), the inhibition is 27.7%.

On to `Cc1ccc(NC(=O)c2cc([N+](=O)[O-])ccc2Cl)c(O)c1`, for which the inhibition was 15.1%.

For `NC(N)=Nc1nc2ccc(Br)cc2c(=O)[nH]1`, the inhibition is 16.6%.

As to `COc1ccc(C)cc1NC(=O)C(Sc1ccccc1)c1ccccc1` (stereo not drawn), the inhibition was 3.92%.

Take `COc1cccc(OC)c1C(=O)Nc1ccc(N2CCCCC2)cc1`: the inhibition is -1.53%.

`CC(=O)Nc1ccc(S(=O)(=O)Oc2ccc(/C=N/N=C3/NC(=O)C(CC(=O)O)S3)cc2)cc1` (stereo not drawn): the inhibition is -13.1%.

As to `COc1cc(/C=C2/C(=O)ON=C2C)ccc1OCc1cccc(F)c1`, the inhibition was 53.5% (active).

For `O=C(CN1CCN(c2ccccc2F)CC1)c1ccc2c(c1)OCO2`, the inhibition is 8.93%.

Take `Cc1ccc(NC(=S)N/N=C2/CCCc3c(C)cc(C)cc32)cc1`: the inhibition is -7.12%.

For the molecule `COc1ccc(C(=O)O/N=C(\N)Cc2ccc(Cl)cc2Cl)cc1OC`, the inhibition was 71.9% (active).

Take `CN(C)c1ccc(C2Nc3ccccc3C(=O)N2NS(=O)(=O)c2ccccc2)cc1` (stereo not drawn): the inhibition was 3.72%.

In the case of `Cc1nnc(SCCCCSc2nnc(C)c(=O)[nH]2)[nH]c1=O`, the inhibition was -5.64%.

Consider `CN1CCN(CCCCOc2ccccc2-c2ccccc2)CC1`, for which the inhibition is 44.5%.

With `OCCC1CN(Cc2ccc(Oc3ncccn3)cc2)CCN1CCc1ccccc1` (stereo not drawn), the inhibition was 59.6% (active).

With `CN(C)CCn1c(=S)[nH]c2ccc(Cl)cc2c1=O`, the inhibition is 1.3%.

Turning to `O=C(CN1C(=O)/C(=C\c2ccc(C(F)(F)F)cc2)Sc2ccccc21)NCc1ccco1`, the inhibition was 95.1% (active).

As for `COc1ccc(-c2nn(-c3ccccc3)cc2/C=C\C(=O)Nc2ccc(C(=O)O)cc2)cc1`, the inhibition is -5.87%.

On to `COc1ccccc1CC(NC(C)=O)C(=O)NC1CCN(C(=O)Nc2ccccc2Cl)CC1` (stereo not drawn), for which the inhibition was -3.45%.

For `O=C(COC(=O)c1ccccc1C(=O)N1CCN(c2ccccc2)CC1)NCc1ccccc1`, the inhibition was -2.49%.

On to `Cc1nnnn1/C(=C\c1ccccc1)C(=O)OCC(=O)N1CC2(C)CC1CC(C)(C)C2` (stereo not drawn), for which the inhibition is 100% (active).

Turning to `O=C(c1cccs1)N1CCN(C(=O)N2CCOCC2)CC1`, the inhibition was -6.96%.

Consider `Cc1ccnc2nc(C(=O)Nc3nnc(-c4ccccc4)o3)nn12`, for which the inhibition is -14.4%.

`CN(C)S(=O)(=O)N1CCN(c2ccc([N+](=O)[O-])cc2)CC1`: the inhibition was -7.87%.

As for `O=C(Nc1ccccc1)/C(=C/c1ccc([N+](=O)[O-])cc1)NC(=O)c1ccccc1`, the inhibition was -0.93%.

Turning to `CC(C)(C)C(=O)/C(C#N)=C/c1ccc(O)cc1`, the inhibition is -4.15%.

For `CCOC(=O)c1sc(NC(=O)CSc2n[nH]c(CC)n2)nc1C`, the inhibition was -7.68%.

For `CC(C)Oc1ccccc1C(=O)NC(CO)C(=O)O` (stereo not drawn), the inhibition is -2.66%.

For `COc1cc(C)c(Cl)cc1S(=O)(=O)n1ccnc1`, the inhibition was 80.5% (active).

For the molecule `COc1ccc(C2(CNC(=O)Cc3ccc(OC)c(OC)c3)CCCC2)cc1`, the inhibition was 0.15%.

Consider `Cc1ccc(N(C(=O)c2ccc(S(=O)(=O)N(C)C)cc2)C2C=CS(=O)(=O)C2)cc1` (stereo not drawn), for which the inhibition is 5.35%.

For the molecule `CCOC(=O)C1C(=O)C=C(c2ccc(OC)cc2)CC1c1ccco1` (stereo not drawn), the inhibition is 0.83%.

Take `Cc1nn(-c2ccccc2)c(C)c1NC(=O)COc1ccc(Cl)cc1Cl`: the inhibition is 43.4%.

As to `Cc1cc(/C=C2/NC(=O)NC2=O)c(C)n1-c1cccnc1`, the inhibition is 60.6% (active).

For the molecule `CCN(CC)CCNC(=O)c1ccc(NC(=O)c2c(F)cccc2Cl)cc1`, the inhibition is 7.35%.

As to `COC(=O)c1ccc(/C=N/OCC(=O)Nc2cc(F)ccc2F)cc1`, the inhibition was 6.63%.

Turning to `Cc1cccc(NC(=O)Nc2ccc3c(c2)OCO3)n1`, the inhibition is -1.54%.

Take `CC(=O)Nc1cccc(C(=O)Nc2nc(C)cs2)c1`: the inhibition is 11.8%.

With `CC(C)CNC(=O)C(=O)NCc1ccccc1`, the inhibition is -6.83%.

For the molecule `CN(C)c1ccc(NC(=O)CSc2n[nH]c(-c3ccco3)n2)cc1`, the inhibition was 47%.

Consider `Cc1noc(C)c1/C=N/Nc1ccc2ccccc2n1`, for which the inhibition is 56.6% (active).

In the case of `CN(C)S(=O)(=O)c1cccc(C(=O)Nc2cccnc2)c1`, the inhibition was -3.68%.

As to `Cc1cccc(-c2ncc(CN3CCC(CO)(CCCc4ccccc4)CC3)cn2)c1`, the inhibition is 15.9%.

Consider `CC(C)Cc1nn2c(=O)cc(O)nc2s1`, for which the inhibition is 54.9% (active).

For `C=C(C)COc1ccc(-c2n[nH]c(C)c2-c2ccccc2OC)c(O)c1`, the inhibition was -7.88%.

Turning to `Cc1ccc(NC(=S)N(CCN(C)C)Cc2cccs2)cc1C`, the inhibition is 23.8%.

Take `C/C(=N\NC(=O)Cc1ccc(F)cc1)c1ccc(F)cc1`: the inhibition was -7.37%.

As for `O=C(CCN1C(=O)C2C3C=CC(C3)C2C1=O)Oc1ccc2ccccc2c1` (stereo not drawn), the inhibition was 24%.

For `CCN(CC)c1ccc2cc(C(=O)O)c(=O)oc2c1`, the inhibition was 22.2%.

The inhibition is the drop in the measured response relative to a control, in per cent.
